# Source: the supplement of paper PMC12282887
# ± gives the standard deviation of the averaged measurements.
# Legend:
# Assay in all cases: promoter activity interaction Z-score (Lux/OD deviation from empty-vector control); higher = stronger promoter induction by the compound
# [1] = system: E. coli BW25113 acrABp lux reporter
# Method in brief: (§1)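 At 37°C, E. coli BW25113 reporter cultures in 40 µl LB Lennox in 384-well plates were read for OD600 and luminescence every 30 min for 12 h. Windows were 0–8 h for wild type and 1–9 h for deletion strains, and wells under 10% of the median growth value were removed. The score is the Z-transformed residual of growth-normalised luminescence against a control fit.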
# [2] = system: E. coli BW25113 marRABp lux reporter
# Method in brief: as §1
# [3] = system: E. coli BW25113 micFp lux reporter
# Method in brief: as §1
# [4] = system: E. coli BW25113 ompFp lux reporter
# Method in brief: as §1
# [5] = system: E. coli BW25113 robp lux reporter
# Method in brief: as §1
# [6] = system: E. coli BW25113 soxSp lux reporter
# Method in brief: as §1
# [7] = system: E. coli BW25113 tolCp lux reporter
# Method in brief: as §1
# [8] = 0.25 µg/ml, genetic background: wild type
# [9] = 0.25 µg/ml, genetic background: ΔmarA
# [10] = 0.25 µg/ml, genetic background: Δrob
# [11] = 0.25 µg/ml, genetic background: ΔsoxS
# [12] = 0.5 µg/ml, genetic background: wild type
# [13] = 0.5 µg/ml, genetic background: ΔmarA
# [14] = 0.5 µg/ml, genetic background: Δrob
# [15] = 0.5 µg/ml, genetic background: ΔsoxS
# [16] = 1 µg/ml, genetic background: wild type
# [17] = 1 µg/ml, genetic background: ΔmarA
# [18] = 1 µg/ml, genetic background: Δrob
# [19] = 1 µg/ml, genetic background: ΔsoxS
# [20] = 2 µg/ml, genetic background: wild type
# [21] = 2 µg/ml, genetic background: ΔmarA
# [22] = 2 µg/ml, genetic background: Δrob
# [23] = 2 µg/ml, genetic background: ΔsoxS
smiles,measurement,setting,value
CC1(C)S[C@@H]2[C@H](NC(=O)[C@H](N)c3ccc(O)cc3)C(=O)N2[C@H]1C(=O)O [Amoxicillin],promoter activity interaction Z-score,[1]; [8],-0.14 ± 0.051
same,promoter activity interaction Z-score,[1]; [9],-0.253 ± 0.59
same,promoter activity interaction Z-score,[1]; [10],-0.295 ± 0.22
same,promoter activity interaction Z-score,[1]; [11],-0.0223 ± 0.27
same,promoter activity interaction Z-score,[1]; [12],0.0232 ± 0.18
same,promoter activity interaction Z-score,[1]; [13],0.274 ± 0.094
same,promoter activity interaction Z-score,[1]; [14],-0.216 ± 0.0076
same,promoter activity interaction Z-score,[1]; [15],-0.454 ± 0.18
same,promoter activity interaction Z-score,[1]; [16],0.074 ± 0.092
same,promoter activity interaction Z-score,[1]; [17],-0.334 ± 1.8
same,promoter activity interaction Z-score,[1]; [18],-0.382 ± 0.033
same,promoter activity interaction Z-score,[1]; [19],-0.0766 ± 0.0011
same,promoter activity interaction Z-score,[1]; [20],2.15
same,promoter activity interaction Z-score,[1]; [21],0.388
same,promoter activity interaction Z-score,[1]; [22],0.134
same,promoter activity interaction Z-score,[2]; [8],-0.00562 ± 0.025
same,promoter activity interaction Z-score,[2]; [9],-0.347 ± 0.22
same,promoter activity interaction Z-score,[2]; [10],-0.215 ± 0.082
same,promoter activity interaction Z-score,[2]; [11],-0.207 ± 0.2
same,promoter activity interaction Z-score,[2]; [12],-0.157 ± 0.027
same,promoter activity interaction Z-score,[2]; [13],-0.297 ± 0.22
same,promoter activity interaction Z-score,[2]; [14],-0.322 ± 0.047
same,promoter activity interaction Z-score,[2]; [15],-0.372 ± 0.14
same,promoter activity interaction Z-score,[2]; [16],-0.138 ± 0.097
same,promoter activity interaction Z-score,[2]; [17],-0.483 ± 0.18
same,promoter activity interaction Z-score,[2]; [18],-0.211 ± 0.031
same,promoter activity interaction Z-score,[2]; [19],-0.251 ± 0.091
same,promoter activity interaction Z-score,[2]; [20],2.97
same,promoter activity interaction Z-score,[2]; [21],2.07
same,promoter activity interaction Z-score,[2]; [22],3.21
same,promoter activity interaction Z-score,[2]; [23],1.67
same,promoter activity interaction Z-score,[3]; [8],0.256 ± 0.44
same,promoter activity interaction Z-score,[3]; [9],-0.0861 ± 0.065
same,promoter activity interaction Z-score,[3]; [10],0.0252 ± 0.083
same,promoter activity interaction Z-score,[3]; [11],-0.211 ± 0.11
same,promoter activity interaction Z-score,[3]; [12],0.278 ± 0.29
same,promoter activity interaction Z-score,[3]; [13],-0.0538 ± 0.13
same,promoter activity interaction Z-score,[3]; [14],0.0683 ± 0.17
same,promoter activity interaction Z-score,[3]; [15],-0.261 ± 0.46
same,promoter activity interaction Z-score,[3]; [16],0.0789 ± 0.095
same,promoter activity interaction Z-score,[3]; [17],-0.0503 ± 0.00046
same,promoter activity interaction Z-score,[3]; [18],0.0923 ± 0.071
same,promoter activity interaction Z-score,[3]; [19],-0.05 ± 0.078
same,promoter activity interaction Z-score,[3]; [20],1.75 ± 2.8
same,promoter activity interaction Z-score,[3]; [21],-0.285 ± 0.003
same,promoter activity interaction Z-score,[3]; [22],-0.0252 ± 0.1
same,promoter activity interaction Z-score,[3]; [23],-0.185 ± 0.25
same,promoter activity interaction Z-score,[4]; [8],0.146 ± 0.14
same,promoter activity interaction Z-score,[4]; [9],-0.696 ± 0.38
same,promoter activity interaction Z-score,[4]; [10],-0.183 ± 0.067
same,promoter activity interaction Z-score,[4]; [11],-0.811 ± 0.064
same,promoter activity interaction Z-score,[4]; [12],0.133 ± 0.13
same,promoter activity interaction Z-score,[4]; [13],-0.265 ± 0.34
same,promoter activity interaction Z-score,[4]; [14],-0.637 ± 0.024
same,promoter activity interaction Z-score,[4]; [15],-0.837 ± 0.48
same,promoter activity interaction Z-score,[4]; [16],-0.523 ± 0.21
same,promoter activity interaction Z-score,[4]; [17],-0.753 ± 0.13
same,promoter activity interaction Z-score,[4]; [18],-0.725 ± 0.24
same,promoter activity interaction Z-score,[4]; [19],-0.869 ± 0.041
same,promoter activity interaction Z-score,[4]; [21],-1.92
same,promoter activity interaction Z-score,[5]; [8],0.459 ± 0.29
same,promoter activity interaction Z-score,[5]; [9],-0.028 ± 0.04
same,promoter activity interaction Z-score,[5]; [10],-0.226 ± 0.034
same,promoter activity interaction Z-score,[5]; [11],-0.349 ± 0.75
same,promoter activity interaction Z-score,[5]; [12],0.699 ± 0.03
same,promoter activity interaction Z-score,[5]; [13],-0.354 ± 0.23
same,promoter activity interaction Z-score,[5]; [14],0.168 ± 0.52
same,promoter activity interaction Z-score,[5]; [15],-0.698 ± 0.12
same,promoter activity interaction Z-score,[5]; [16],-0.0437 ± 0.14
same,promoter activity interaction Z-score,[5]; [17],-0.0839 ± 0.86
same,promoter activity interaction Z-score,[5]; [18],0.396 ± 1.2
same,promoter activity interaction Z-score,[5]; [19],-1.05 ± 0.49
same,promoter activity interaction Z-score,[5]; [20],-1.64
same,promoter activity interaction Z-score,[5]; [21],0.17
same,promoter activity interaction Z-score,[6]; [8],0.174 ± 0.46
same,promoter activity interaction Z-score,[6]; [9],-0.165 ± 0.13
same,promoter activity interaction Z-score,[6]; [10],0.236 ± 0.24
same,promoter activity interaction Z-score,[6]; [11],-0.199 ± 0.15
same,promoter activity interaction Z-score,[6]; [12],0.319 ± 0.15
same,promoter activity interaction Z-score,[6]; [13],-0.00956 ± 0.1
same,promoter activity interaction Z-score,[6]; [14],0.0715 ± 0.076
same,promoter activity interaction Z-score,[6]; [15],-0.424 ± 0.15
same,promoter activity interaction Z-score,[6]; [16],0.0777 ± 0.017
same,promoter activity interaction Z-score,[6]; [17],-0.259 ± 0.12
same,promoter activity interaction Z-score,[6]; [18],0.156 ± 0.14
same,promoter activity interaction Z-score,[6]; [19],-0.361 ± 0.23
same,promoter activity interaction Z-score,[6]; [20],0.325 ± 0.57
same,promoter activity interaction Z-score,[6]; [21],-0.389 ± 0.55
same,promoter activity interaction Z-score,[6]; [22],0.0112 ± 0.1
same,promoter activity interaction Z-score,[6]; [23],0.999 ± 0.21
same,promoter activity interaction Z-score,[7]; [8],0.312 ± 0.33
same,promoter activity interaction Z-score,[7]; [9],-0.1 ± 0.033
same,promoter activity interaction Z-score,[7]; [10],0.375 ± 1
same,promoter activity interaction Z-score,[7]; [11],-0.105 ± 0.3
same,promoter activity interaction Z-score,[7]; [12],0.531 ± 0.051
same,promoter activity interaction Z-score,[7]; [13],0.00734 ± 0.28
same,promoter activity interaction Z-score,[7]; [14],0.919 ± 0.041
same,promoter activity interaction Z-score,[7]; [15],-0.655 ± 0.93
same,promoter activity interaction Z-score,[7]; [16],0.148 ± 0.45
same,promoter activity interaction Z-score,[7]; [17],-0.404 ± 0.22
same,promoter activity interaction Z-score,[7]; [18],0.949 ± 0.14
same,promoter activity interaction Z-score,[7]; [19],-0.0133 ± 0.46
same,promoter activity interaction Z-score,[7]; [20],0.917 ± 0.13
same,promoter activity interaction Z-score,[7]; [21],-0.67 ± 0.039
same,promoter activity interaction Z-score,[7]; [22],0.283 ± 0.8
same,promoter activity interaction Z-score,[7]; [23],-0.752 ± 0.58
